What all share (conditions): mRNA level, 48 h; actives raise or lower the signal
Read-out in assay [1]: Cyclin D1 (CCND1), CCND1 (gene 595)
Briefly: LTEA_HepaRG_CCND1: Life Technologies and Expression Analysis (LTEA) Assay for Cyclin D1 (CCND1) using HepaRG (AID 2283451). The essentials: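 HepaRG plated 48 h, medium switched to serum-free induction medium, chemicals added in duplicate (top 100 uM, half-log steps, 0.5% DMSO) for 48 h, cells lysed, RNA measured by TaqMan qRT-PCR.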

Read-out in assay [2]: flavin-containing dimethylaniline monooxygenases 3 (FMO3), FMO3 (gene 2328)
Briefly: LTEA_HepaRG_FMO3: Life Technologies and Expression Analysis (LTEA) Assay for flavin-containing dimethylaniline monooxygenases 3 (FMO3) using HepaRG (AID 2283453). The gist of the method: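 FMO3 transcript quantified by TaqMan qRT-PCR against three housekeeping genes after 48 h chemical exposure of HepaRG cells. Eight-point half-log series, top 100 uM, 0.5% DMSO vehicle; phenobarbital 1mM induction control; up- or down-regulation fitted.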

Read-out in assay [3]: Cytochrome P450 (CYP1A1), CYP1A1 (gene 1543)
The assay is described as follows: LTEA_HepaRG_CYP1A1: Life Technologies and Expression Analysis (LTEA) Assay for Cytochrome P450 (CYP1A1) using HepaRG (AID 2283454). The essentials: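 HepaRG, 48 h post-plating switched to serum-free induction medium; 8-pt conc-response (top 100 uM, half-log, 0.5% DMSO), duplicates, 48 h. Lysis in RLT, TaqMan qRT-PCR for CYP1A1; gain or loss vs DMSO.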

Read-out in assay [4]: CFLAR gene, CFLAR (gene 8837)
Briefly: LTEA_HepaRG_CFLAR: Life Technologies and Expression Analysis (LTEA) Assay for CFLAR gene using HepaRG (AID 2283455). The gist of the method:
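Transcript level by qRT-PCR (normalized to ACTB, GAPDH and POLR2A) after 48 h chemical exposure of HepaRG cells, top concentration 100 uM with half-log steps, 0.5% DMSO vehicle, duplicates; fitted bidirectionally against DMSO baseline.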

Read-out in assay [5]: Forkhead box O1 (FOXO1), FOXO1 (gene 2308)
The assay is described as follows: LTEA_HepaRG_FOXO1: Life Technologies and Expression Analysis (LTEA) Assay for Forkhead box O1 (FOXO1) using HepaRG (AID 2283456). The gist of the method: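 FOXO1 transcript quantified by qRT-PCR after 48 h chemical exposure (top 100 uM, half-log steps, 0.5% DMSO) of HepaRG cells, housekeeping-normalized (ACTB/GAPDH/POLR2A). Changes fitted in both directions relative to vehicle.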

Read-out in assay [6]: growth arrest and DNA damage 45 (GADD45A), GADD45A (gene 1647)
Briefly: LTEA_HepaRG_GADD45A: Life Technologies and Expression Analysis (LTEA) Assay for growth arrest and DNA damage 45 (GADD45A) using HepaRG (AID 2283458). The essentials: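 Transcript induction or loss, quantified by TaqMan qRT-PCR against three housekeeping genes, is the read-out. HepaRG cells received chemicals for 48 h across eight half-log concentrations from 100 uM in 0.5% DMSO; gain and loss fitted relative to DMSO.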

Read-out in assay [7]: Forkhead box O3 (FOXO3), FOXO3 (gene 2309)
Briefly: LTEA_HepaRG_FOXO3: Life Technologies and Expression Analysis (LTEA) Assay for Forkhead box O3 (FOXO3) using HepaRG (AID 2283459). The essentials:
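FOXO3 transcript measured by qRT-PCR (normalized to ACTB, GAPDH, POLR2A) after 48 h exposure of HepaRG cells in serum-free induction medium. Duplicates, eight half-log concentrations up to 100 uM, 0.5% DMSO; gain or loss fitted against DMSO.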

Read-out in assay [8]: ABC Transporter (ABCB1), ABCB1 (gene 5243)
Briefly: LTEA_HepaRG_ABCB1: Life Technologies and Expression Analysis (LTEA) Assay for ABC Transporter (ABCB1) using HepaRG (AID 2283460). The essentials:
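ABCB1 transcript level measured by TaqMan qRT-PCR against three housekeeping genes after 48 h chemical exposure of differentiated HepaRG cells. Top concentration 100 uM, half-log steps, eight points, 0.5% DMSO vehicle; bidirectional fit relative to DMSO.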

Read-out in assay [9]: growth arrest and DNA damage 45 (GADD45B), GADD45B (gene 4616)
Briefly: LTEA_HepaRG_GADD45B: Life Technologies and Expression Analysis (LTEA) Assay for growth arrest and DNA damage 45 (GADD45B) using HepaRG (AID 2283461). The gist of the method: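 HepaRG, ~100,000 cells/well, 48 h plating; serum-free induction medium; cpd 100 uM top, half-log x8, 0.5% DMSO, duplicate, 48 h; lysis in RLT, RNA isolation, qRT-PCR; norm ACTB/GAPDH/POLR2A; bidirectional fit vs DMSO.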

Read-out in assay [10]: ABC Transporter (ABCC3), ABCC3 (gene 8714)
The assay is described as follows: LTEA_HepaRG_ABCC3: Life Technologies and Expression Analysis (LTEA) Assay for ABC Transporter (ABCC3) using HepaRG (AID 2283462). The essentials: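 Human HepaRG, 48 h dosing, 8-pt half-log series from 100 uM, 0.5% DMSO vehicle, duplicates. ABCC3 mRNA by TaqMan qRT-PCR, housekeeping-normalized; bidirectional curve fit vs DMSO.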

Read-out in assay [11]: ABC Transporter (ABCB11), ABCB11 (gene 8647)
The assay is described as follows: LTEA_HepaRG_ABCB11: Life Technologies and Expression Analysis (LTEA) Assay for ABC Transporter (ABCB11) using HepaRG (AID 2283463). The gist of the method:
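ABCB11 transcript levels quantified by TaqMan qRT-PCR against three housekeeping genes after 48 h chemical exposure of HepaRG cultures. Concentrations up to 100 uM in half-log steps, 0.5% DMSO vehicle; both induction and suppression scored.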

Read-out in assay [12]: ABC Transporter (ABCC2), ABCC2 (gene 1244)
Briefly: LTEA_HepaRG_ABCC2: Life Technologies and Expression Analysis (LTEA) Assay for ABC Transporter (ABCC2) using HepaRG (AID 2283464). The gist of the method:
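HepaRG, 48 h post-plating; serum-free induction medium; cpd 8-pt, 100 uM top, half-log, 0.5% DMSO, duplicate, 48 h. Readout: ABCC2 mRNA by qRT-PCR, norm. ACTB/GAPDH/POLR2A. Bidirectional fit vs DMSO baseline.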

Read-out in assay [13]: Broad substrate specificity ATP-binding cassette transporter ABCG2 (Homo sapiens) (UniProt Q9UNQ0)
Briefly: LTEA_HepaRG_ABCG2: Life Technologies and Expression Analysis (LTEA) Assay for ABC Transporter (ABCG2) using HepaRG (AID 2283465). The gist of the method: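 ABCG2 transcript was quantified by TaqMan qRT-PCR against three housekeeping genes in HepaRG cells. Cells were treated in duplicate for 48 h across an 8-point half-log series up to 100 uM, with 0.5% DMSO vehicle. Gain or loss versus DMSO was fit.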

Read-out in assay [14]: ATP-citrate lyase (ACLY), ACLY (gene 47)
The assay is described as follows: LTEA_HepaRG_ACLY: Life Technologies and Expression Analysis (LTEA) Assay for ATP-citrate lyase (ACLY) using HepaRG (AID 2283466). The essentials:
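ACLY mRNA quantified by qRT-PCR on Fluidigm arrays against three housekeeping genes, after 48 h chemical treatment of HepaRG cells (top concentration 100 uM, half-log steps, 0.5% DMSO vehicle). Up- or down-regulation fitted relative to DMSO.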

Read-out in assay [15]: Peroxisomal acyl-coenzyme A oxidase 1 (ACOX1) gene, ACOX1 (gene 51)
The assay is described as follows: LTEA_HepaRG_ACOX1: Life Technologies and Expression Analysis (LTEA) Assay for Peroxisomal acyl-coenzyme A oxidase 1 (ACOX1) gene using HepaRG (AID 2283467). The gist of the method: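 ACOX1 transcript levels were quantified by TaqMan qRT-PCR against three housekeeping genes after 48 h chemical exposure of differentiated human HepaRG cells. Exposure used eight half-log steps topping at 100 uM, 0.5% DMSO vehicle, in duplicate. Bidirectional curve fits were made relative to DMSO.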

Read-out in assay [16]: Alkaline Phosphatase, Placental (ALPP) gene, ALPP (gene 250)
The assay is described as follows: LTEA_HepaRG_ALPP: Life Technologies and Expression Analysis (LTEA) Assay for Alkaline Phosphatase, Placental (ALPP) gene using HepaRG (AID 2283468). The gist of the method: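 HepaRG, 48 h plating then 48 h dosing, serum-free induction medium, 0.5% DMSO. 8 conc, half-log, max 100 uM, duplicates. Endpoint: ALPP transcript by qRT-PCR, housekeeping-normalized; gain or loss fitted vs DMSO.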

Read-out in assay [17]: Bcl-2 (BAD) gene, BAD (gene 572)
Briefly: LTEA_HepaRG_BAD: Life Technologies and Expression Analysis (LTEA) Assay for Bcl-2 (BAD) gene using HepaRG (AID 2283469). The gist of the method:
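Read-out: qRT-PCR of BAD mRNA, normalized to three housekeeping genes. Human HepaRG cultures got 48 h chemical exposure in 0.5% DMSO, duplicate eight-point half-log series topping at 100 uM. Gain or loss of signal fitted versus DMSO vehicle.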

Active and inactive are the calls of the source. Rule for the calls: active = hit-call score of the fitted dose curve at least 0.9, where 1 is the maximum; inactive = score below 0.9.

Outcome and AC50 data for 4 compounds are collected here from PubChem BioAssay (EPA / NIEHS).

What is called AC50 is the midpoint of the concentration-response curve, whichever way the signal moves.

Chain of Broad substrate specificity ATP-binding cassette transporter ABCG2 (Homo sapiens) (Q9UNQ0 whole entry, looked up): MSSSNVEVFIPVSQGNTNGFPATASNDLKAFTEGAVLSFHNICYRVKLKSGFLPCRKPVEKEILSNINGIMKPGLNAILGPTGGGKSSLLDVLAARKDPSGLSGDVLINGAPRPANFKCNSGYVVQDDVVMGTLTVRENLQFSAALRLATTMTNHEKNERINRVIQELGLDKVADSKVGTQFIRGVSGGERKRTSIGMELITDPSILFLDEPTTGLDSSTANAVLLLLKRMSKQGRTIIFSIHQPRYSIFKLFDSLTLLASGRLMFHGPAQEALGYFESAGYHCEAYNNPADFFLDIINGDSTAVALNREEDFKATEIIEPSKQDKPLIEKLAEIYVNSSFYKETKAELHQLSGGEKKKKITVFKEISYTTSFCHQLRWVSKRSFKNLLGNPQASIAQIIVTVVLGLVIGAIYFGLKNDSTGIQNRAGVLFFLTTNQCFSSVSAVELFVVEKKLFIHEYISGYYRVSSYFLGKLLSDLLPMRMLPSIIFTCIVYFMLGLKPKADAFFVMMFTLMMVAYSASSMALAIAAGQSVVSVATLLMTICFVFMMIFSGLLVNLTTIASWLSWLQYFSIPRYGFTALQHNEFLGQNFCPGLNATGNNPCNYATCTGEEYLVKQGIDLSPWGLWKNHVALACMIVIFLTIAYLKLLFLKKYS

For `CN=C=S`, the outcome in assay [1], in [2], in assay [3], in [4], in [5] and in assay [6] was inactive. The call in [7], in [8], in [9], in assay [10], in assay [11] and in [12] was inactive. Besides, the compound was classed as inactive in assay [13], in [14], in [15], in assay [16] and in assay [17].
On to `COP(=O)(OC)O/C(C)=C/C(=O)N(C)C`, for which the result in [1], in assay [2], in assay [3], in [4], in assay [6] and in assay [7] was inactive. Further, the outcome in assay [8], in assay [9], in assay [10], in assay [12], in assay [13] and in assay [14] was inactive. The compound was classed as inactive in assay [15], in assay [16] and in assay [17]. Further, the AC50 in assay [11] is 11 µM (active).
For the compound `COC(=O)NC(=S)Nc1ccccc1NC(=S)NC(=O)OC`, the compound was classed as inactive in assay [1], in [2], in assay [4], in assay [5], in [6] and in [7]. In addition, the compound was classed as inactive in assay [9], in assay [10], in assay [11], in assay [13], in [15] and in assay [16]. The result in [17] was inactive. Further, the values for the AC50 in [3] and in assay [12] were 39.2 µM (active) and 35.4 µM (active), respectively.
Consider `CC(C)Nc1nc(Cl)nc(NC(C)C)n1`, for which the outcome in [1], in [2], in assay [4], in [5], in assay [6] and in [7] was inactive. Also, the compound was called inactive in assay [9], in assay [10], in [13], in [15], in assay [16] and in assay [17]. The AC50 was 41.2 µM (active) in assay [3], 73.3 µM (active) in assay [11] and 9.77 µM (active) in [12].
